{"source": "PubChem BioAssay (EPA / NIEHS)", "key": {"[1]": {"molecular_target": "Luciferin 4-monooxygenase (Photinus pyralis) (UniProt P08659)", "sequence (P08659 whole entry, looked up)": "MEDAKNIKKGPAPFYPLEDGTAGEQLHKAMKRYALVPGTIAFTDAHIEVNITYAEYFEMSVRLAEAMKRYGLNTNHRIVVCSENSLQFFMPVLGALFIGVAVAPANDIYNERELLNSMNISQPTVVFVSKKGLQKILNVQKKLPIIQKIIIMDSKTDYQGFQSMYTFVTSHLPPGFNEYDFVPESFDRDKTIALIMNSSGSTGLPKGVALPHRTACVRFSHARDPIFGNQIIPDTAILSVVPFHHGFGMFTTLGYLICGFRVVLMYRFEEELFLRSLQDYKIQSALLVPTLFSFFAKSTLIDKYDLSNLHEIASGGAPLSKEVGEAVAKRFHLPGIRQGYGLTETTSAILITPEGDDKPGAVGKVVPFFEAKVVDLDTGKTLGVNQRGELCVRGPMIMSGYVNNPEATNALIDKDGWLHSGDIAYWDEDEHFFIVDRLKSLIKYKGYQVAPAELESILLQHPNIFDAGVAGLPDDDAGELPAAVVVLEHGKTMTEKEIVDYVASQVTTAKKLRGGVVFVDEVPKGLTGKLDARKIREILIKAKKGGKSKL", "assay": "CCTE_Simmons_QuantiLum_inhib_2: CCTE's Firefly Luciferase Inhibition Assay, Simmons Lab (AID 2283767);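 for AC50: potency for inhibitors that lower luciferase luminescence relative to DMSO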", "method_in_brief": "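Eight test concentrations, 5 nM up to 87.5 uM final, preincubated 30min at 37C in the dark with purified luciferase (0.5% DMSO final). Detection reagent (150uM D-luciferin, 147uM dATP, 75uM CoA, pH 7.8) injected per well before kinetic luminescence read; three replicates.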"}, "[2]": {"assay": "ACEA_AR_agonist_AUC_viability: ACEA Biosciences xCELLigence Real-Time Cell Analysis on Androgen Receptor Agonism for Viability (AID 2283775);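 for AC50: viability read 80 hours after compound addition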", "method_in_brief": "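22Rv1 cells; impedance growth kinetics; 8-pt 1:4 dilutions from 100 uM top final, ≤0.5% DMSO; n = 2; 80 h read; AUC viability, loss-of-signal vs DMSO.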"}, "[3]": {"assay": "ACEA_AR_antagonist_AUC_viability: ACEA Biosciences xCELLigence Real-Time Cell Analysis on Androgen Receptor Antagonism for Viability (AID 2283776);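 note: 22Rv1 human prostate cancer cells growing on impedance electrode plates; area under impedance growth curve at 80 h after dosing as viability; hits lower the growth signal relative to DMSO meaning cytotoxicity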", "method_in_brief": "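Viability endpoint from label-free cell-index monitoring: 22Rv1 cultures treated with an eight-point 1:4 dilution series starting at 100 uM final, AUC at 80 h fitted against DMSO.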"}, "[4]": {"assay": "ArunA_Migration_hNP: ArunA Biomedical's Oris Neuroprogenitor (hNP) Cell Migration Assay (AID 2283754)", "method_in_brief": "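Readout is calcein-AM fluorescence (ex494/em517) of cells migrating into the detection zone, relative to DMSO. hNP1 cells (H9-derived) grown on Matrigel behind stoppers 16 h, then stoppers pulled and chemical applied 72 h; cytochalasin D as control.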"}, "[5]": {"assay": "ArunA_NOG_BranchPointsPerNeurite: ArunA Biomedical's Neurite Outgrowth (NOG) Assay for Branch Points Per Neurite (AID 2283759)", "method_in_brief": "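Automated image analysis traced neurites (processes >10 um) from valid cell bodies after Hoechst and βIII-tubulin staining. hNN cells from H9 embryonic stem cells, 48 h exposure. Fitted bidirectionally against DMSO.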"}}, "note": "Values joined by “and” are separate entries in the source; they are usually repeats but may differ in a detail not shown here. Equal values may be shown once. Records with an inconclusive call do not appear. Active and inactive are the calls of the source. Rule for the calls: active = hit-call score of the fitted dose curve at least 0.9, where 1 is the maximum; inconclusive = response in the unintended direction; inactive = score below 0.9."}
{"molecule": "Cc1ccc2ccccc2c1C", "values": [{"measurement": "outcome", "setting": "[1]", "value": "inactive"}]}
{"molecule": "CC1(C)Cc2cccc(O)c2O1", "values": [{"measurement": "outcome", "setting": "[1]", "value": "inactive"}, {"measurement": "outcome", "setting": "[2]", "value": "inactive"}, {"measurement": "outcome", "setting": "[3]", "value": "inactive"}]}
{"molecule": "NNC(=S)NN", "values": [{"measurement": "outcome", "setting": "[1]", "value": "inactive"}, {"measurement": "outcome", "setting": "[2]", "value": "inactive"}, {"measurement": "outcome", "setting": "[3]", "value": "inactive"}]}
{"molecule": "Cc1ccccc1N", "values": [{"measurement": "outcome", "setting": "[1]", "value": "inactive"}, {"measurement": "outcome", "setting": "[2]", "value": "inactive"}, {"measurement": "outcome", "setting": "[3]", "value": "inactive"}]}
{"molecule": "CCOP(=S)(OCC)Oc1nc(Cl)c(Cl)cc1Cl", "values": [{"measurement": "outcome", "setting": "[1]", "value": "inactive"}, {"measurement": "AC50", "setting": "[2]", "value": "83.9 µM (active)"}, {"measurement": "AC50", "setting": "[3]", "value": "63.3 µM (active)"}]}
{"molecule": "CC(C)(c1ccc(OCC2CO2)cc1)c1ccc(OCC2CO2)cc1", "note": "(configuration not stated)", "values": [{"measurement": "outcome", "setting": "[1]", "value": "inactive"}, {"measurement": "outcome", "setting": "[2]", "value": "inactive"}, {"measurement": "outcome", "setting": "[3]", "value": "inactive"}]}
{"molecule": "ClCC(Cl)CCl", "values": [{"measurement": "outcome", "setting": "[4]", "value": "inactive"}, {"measurement": "outcome", "setting": "[5]", "value": "inactive"}, {"measurement": "outcome", "setting": "[3]", "value": "inactive"}]}
{"molecule": "CCCCCCCCc1ccc(O)cc1", "values": [{"measurement": "outcome", "setting": "[1]", "value": "inactive"}, {"measurement": "AC50", "setting": "[2]", "value": "29.8 µM (active)"}, {"measurement": "AC50", "setting": "[3]", "value": "28.9 µM (active)"}]}
{"molecule": "CC(C)(c1ccccc1)c1ccc(O)c(C(C)(C)c2ccccc2)c1", "values": [{"measurement": "outcome", "setting": "[1]", "value": "inactive"}, {"measurement": "AC50", "setting": "[2]", "value": "10.1 µM (active)"}, {"measurement": "AC50", "setting": "[3]", "value": "12.8 µM (active)"}]}
{"molecule": "O=C(Nc1ccc2[nH]ccc2c1)c1cc2cc(F)ccc2n1Cc1cccc(F)c1", "values": [{"measurement": "AC50", "setting": "[1]", "value": "33.3 µM (active)"}, {"measurement": "AC50", "setting": "[2]", "value": "14.5 µM (active)"}, {"measurement": "AC50", "setting": "[3]", "value": "10 µM (active)"}]}
{"molecule": "Oc1cccc2cccnc12", "values": [{"measurement": "outcome", "setting": "[1]", "value": "inactive"}, {"measurement": "AC50", "setting": "[2]", "value": "22.3 µM (active) and 6.75 µM (active)"}, {"measurement": "AC50", "setting": "[3]", "value": "18.6 µM (active) and 9.5 µM (active)"}]}
{"molecule": "O=C(O)C(F)(F)C(F)(F)C(F)(F)C(F)(F)C(F)(F)C(F)(F)F", "values": [{"measurement": "outcome", "setting": "[1]", "value": "inactive"}, {"measurement": "outcome", "setting": "[2]", "value": "inactive"}, {"measurement": "outcome", "setting": "[3]", "value": "inactive"}]}
{"molecule": "CC(C)c1cccc(C(C)C)c1O", "values": [{"measurement": "outcome", "setting": "[1]", "value": "inactive"}, {"measurement": "outcome", "setting": "[2]", "value": "inactive"}, {"measurement": "outcome", "setting": "[3]", "value": "inactive"}]}
